Measured values from PubChem BioAssay (NCATS).
Inconclusive results are not listed. The source made the active and inactive calls. Unless noted, calls come from the whole dose curve.

Experiments:
[1] = qHTS for Inhibitors of the Functional Ribonucleoprotein Complex (vRNP) of Lassa (LASV) Arenavirus: LASV Primary Screen - GLuc reporter signal (AID 1347082; calls by dose curve; tested in HEK293 reporter line; note: nearly all actives have a fitted effect of over 60% in size; note: potency is the fitted concentration of half-maximal effect)
[2] = qHTS for Inhibitors of the Functional Ribonucleoprotein Complex (vRNP) of Lymphocytic Choriomeningitis Arenaviruses (LCMV): Viability assay - alamar blue signal for LCMV Primary Screen (AID 1347085; calls by dose curve; tested in HEK293 reporter line; note: nearly all actives have a fitted effect of over 80% in size; note: potency is the fitted concentration of half-maximal effect)
[3] = target: Nucleoprotein (Lymphocytic choriomeningitis virus (strain Armstrong)) (UniProt P09992); experiment: qHTS for Inhibitors of the Functional Ribonucleoprotein Complex (vRNP) of Lymphocytic Choriomeningitis Arenaviruses (LCMV): LCMV Primary Screen - GLuc reporter signal (AID 1347086); note: nearly all actives have a fitted effect of over 70% in size; note: potency is the fitted concentration of half-maximal effect
[4] = Confirmatory qHTS for VERO E6 Cytotoxicity Assay: Counterscreen for SARS-CoV-2 CPE Assay (AID 1508605); note: potency is the fitted concentration of half-maximal effect; nearly all actives have a fitted effect of over 60% in size
[5] = Confirmatory qHTS for activators (rescue) of SARS-CoV-2 Cytopathic Effect (CPE) (AID 1508606); note: potency is the fitted concentration of half-maximal effect; nearly all actives have a fitted effect of over 70% in size
[6] = Primary qHTS to identify inhibitors of SARS-CoV-2 cell entry (AID 1645846); settings: activity change, negative = inhibition: at 57.1 µM (top of the series) unless noted; note: nearly all actives have a fitted effect of over 45% in size; note: potency is the fitted concentration of half-maximal effect
Summary of the method: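 HEK293-ACE2 (Expi293F, stable hACE2), 1500 cells/well, o/n 37C; cpd 23 nL pin, 1 h; MLV-PP w/ SARS-CoV-2-S (Wuhan-Hu-1, Δ19 C-term); 48 h 37C; Bright-Glo luminescence; normalized vs S-PP and bald PP.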

[7] = Cytotoxicity counterscreen for inhibitors of SARS-CoV-2 cell entry (AID 1645845); note: nearly all actives have a fitted effect of over 50% in size; note: potency is the fitted concentration of half-maximal effect
Summary of the method: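 48 h compound treatment (after 1 h preincubation), HEK293-ACE2 cells, 37 C/5% CO2; ATP luminescence endpoint; normalized to cell wells and media blanks.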

[8] = target: Alpha-galactosidase (Coffea arabica) (UniProt Q42656); experiment: Counterscreen for Glucocerebrosidase Inhibitors: qHTS Assay for Coffee Bean alpha-Galactosidase at pH 4.5 (AID 957; active = well fitted curve in the direction sought with a large enough effect; an effect the other way counts as inactive or inconclusive)
Summary of the method: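 Green coffee bean enzyme (2 nM final) was incubated with compounds (0.7 nM to 77 uM) and 4-methylumbelliferyl alpha-D-galactopyranoside (80 uM final) in 50 mM citric acid, 0.005% Tween-20, pH 4.5, 20 min at room temperature; AC50 from Hill fits.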

[9] = target: Alpha-galactosidase (Coffea arabica) (UniProt Q42656); experiment: Counterscreen for Glucocerebrosidase Inhibitors: qHTS Assay for Coffee Bean alpha-Galactosidase at pH 5.9 (AID 998; active = well fitted curve in the direction sought with a large enough effect; an effect the other way counts as inactive or inconclusive)
Summary of the method: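 Compounds were titrated from 0.7 nM to 77 uM against green coffee bean alpha-galactosidase (2 nM) using 80 uM fluorogenic 4-methylumbelliferyl substrate. After 20 min at room temperature, reactions were stopped at pH 10 and read by fluorescence.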

[10] = Validation screen for inhibitors of Lassa infection (AID 463096)
[11] = Inducers of the Endoplasmic Reticulum Stress Response (ERSR) in human glioma: Validation (AID 504836; active = well fitted curve in the direction sought with a large enough effect; an effect the other way counts as inactive or inconclusive)
Summary of the method: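 ERSR induction read as luciferase luminescence (Bright-Glo, 10 min at room temperature) in stably transfected human U87-MG glioma cells exposed to compounds for 16 h, using GRP78 as sensor.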

[12] = target: Peroxisome proliferator-activated receptor delta (Homo sapiens) (UniProt Q03181); experiment: qHTS assay for small molecule agonists of peroxisome proliferator-activated receptor delta signaling (AID 588534)
Summary of the method: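 Cell-based beta-lactamase reporter assay run in agonist mode: cells seeded and incubated 5 hrs at 37 C, compounds added and incubated 18 hrs at 37 C. CCF4 dye fluorescence read after 2 hrs at RT; EC50 and efficacy from Hill fits.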

Nucleoprotein (Lymphocytic choriomeningitis virus (strain Armstrong)), sequence (P09992 whole entry, looked up): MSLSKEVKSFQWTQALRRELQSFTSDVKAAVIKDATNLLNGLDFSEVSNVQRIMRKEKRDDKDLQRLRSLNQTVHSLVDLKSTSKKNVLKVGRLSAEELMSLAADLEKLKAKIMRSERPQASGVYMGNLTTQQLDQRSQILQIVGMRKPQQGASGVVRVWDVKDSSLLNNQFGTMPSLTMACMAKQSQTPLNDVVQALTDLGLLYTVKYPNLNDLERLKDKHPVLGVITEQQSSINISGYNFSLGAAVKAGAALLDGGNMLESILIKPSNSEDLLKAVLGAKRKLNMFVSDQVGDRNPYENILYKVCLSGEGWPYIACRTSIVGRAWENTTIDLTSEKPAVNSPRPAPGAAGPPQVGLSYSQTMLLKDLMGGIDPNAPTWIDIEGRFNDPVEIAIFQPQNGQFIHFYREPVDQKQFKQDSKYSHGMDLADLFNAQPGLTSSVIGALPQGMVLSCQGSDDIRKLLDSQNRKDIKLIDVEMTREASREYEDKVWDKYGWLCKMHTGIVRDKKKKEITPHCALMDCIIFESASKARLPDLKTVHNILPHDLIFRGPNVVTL
Alpha-galactosidase (Coffea arabica), sequence (Q42656 whole entry, looked up): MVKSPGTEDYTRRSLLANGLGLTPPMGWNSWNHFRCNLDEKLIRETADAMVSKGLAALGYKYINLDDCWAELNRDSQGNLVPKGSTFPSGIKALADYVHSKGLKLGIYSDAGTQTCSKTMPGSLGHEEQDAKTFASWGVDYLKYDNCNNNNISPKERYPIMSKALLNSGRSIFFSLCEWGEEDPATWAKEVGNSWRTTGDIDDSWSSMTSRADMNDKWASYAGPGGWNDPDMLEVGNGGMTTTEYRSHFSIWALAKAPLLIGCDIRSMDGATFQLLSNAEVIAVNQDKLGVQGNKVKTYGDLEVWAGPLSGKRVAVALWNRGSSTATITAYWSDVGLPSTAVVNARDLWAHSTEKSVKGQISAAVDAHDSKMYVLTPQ
Peroxisome proliferator-activated receptor delta (Homo sapiens), sequence (Q03181 whole entry, looked up): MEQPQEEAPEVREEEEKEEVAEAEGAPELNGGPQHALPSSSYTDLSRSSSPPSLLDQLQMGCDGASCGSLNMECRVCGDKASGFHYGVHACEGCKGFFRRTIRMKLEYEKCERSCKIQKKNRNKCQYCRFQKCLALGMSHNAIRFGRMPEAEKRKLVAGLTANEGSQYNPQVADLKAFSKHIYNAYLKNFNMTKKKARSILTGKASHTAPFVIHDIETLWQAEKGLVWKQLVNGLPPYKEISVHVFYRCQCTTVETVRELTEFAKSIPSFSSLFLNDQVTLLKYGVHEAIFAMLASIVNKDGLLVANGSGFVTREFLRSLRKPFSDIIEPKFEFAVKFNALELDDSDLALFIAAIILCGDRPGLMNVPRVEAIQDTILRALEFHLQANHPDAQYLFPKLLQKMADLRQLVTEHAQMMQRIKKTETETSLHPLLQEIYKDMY

Cc1cccc(Nc2nc(-c3ccncc3)cs2)c1
inactive: Potency [1] | Potency [2] | Potency [3]
active: Potency [4] 10 µM | Potency [5] 0.794 µM | Potency [6] 10 µM

COC1C(O)C(C)OC(OC2CCC3(C=O)C(CCC4C3CCC3(C)C(C5=CC(=O)OC5)CCC43O)C2)C1O (stereo not drawn)
inactive: Potency [1] | Potency [2] | Potency [3]

NS(=O)(=O)c1ccc(Nc2nc(OCC3CCCCC3)c3[nH]cnc3n2)cc1
inactive: Potency [1] | Potency [2] | Potency [3] | Potency [7]

Nc1ccc(S(=O)(=O)Nc2ncccn2)cc1
inactive: Potency [1] | Potency [2] | Potency [3]

C[C@@H]1C(=O)O[C@H]2[C@H](O)[C@@]34[C@H]5CC(C(C)(C)C)[C@]36[C@H](OC(=O)[C@H]6O)O[C@]4(C(=O)O5)[C@@]12O (stereo partly drawn)
inactive: Potency [1] | Potency [2] | Potency [3]

COc1cc(O)c2c(=O)c(-c3ccc(O[C@@H]4O[C@H](CO)[C@@H](O)[C@H](O)[C@H]4O)cc3)coc2c1
inactive: Potency [1] | Potency [2] | Potency [3]

COc1cc2c3cc1Oc1c(OC)c(OC)cc4c1[C@H](Cc1ccc(cc1)Oc1cc(ccc1O)C[C@H]3N(C)CC2)N(C)CC4
inactive: Potency [1] | Potency [2] | Potency [3]

O=C(c1ccc(C=Cc2n[nH]c3ccccc23)cc1)N1CCNCC1
inactive: Potency [1] | Potency [2] | Potency [3]

CCS(=O)(=O)N1CC(CC#N)(n2cc(-c3ncnc4[nH]ccc34)cn2)C1
inactive: Potency [1] | Potency [2] | Potency [3]

COc1ccc(C2CC(c3ccccc3)=NN2c2ccc(S(N)(=O)=O)cc2)cc1 (stereo not drawn)
-0.201%: activity change, negative = inhibition [6]
inactive: Potency [1] | Potency [2] | Potency [3] | Potency [7]

CN1CCN(c2cccc(Nc3nc4c(-c5ccc(S(C)(=O)=O)cc5)cccn4n3)c2)CC1
inactive: Potency [1] | Potency [2] | Potency [3] | Potency [7]

C=CC(=O)Nc1cccc(Sc2nc(Nc3ccc(N4CCN(C)CC4)cc3)ncc2Cl)c1
inactive: Potency [1] | Potency [2] | Potency [3]
active: Potency [7] 8.91 µM | Potency [6] 3.98 µM

COC1=C2C[C@@H](C)C[C@H](OC)[C@@H](O)[C@@H](C)C=C(C)[C@H](OC(N)=O)[C@@H](OC)C=CC=C(C)C(=O)NC(=CC1=O)C2=O
active: Potency [1] 9.68 µM | Potency [2] 13.7 µM | Potency [3] 15.3 µM

O=c1c(-c2ccc(O)cc2)coc2cc(O)ccc12
inactive: outcome [8] | outcome [9] | Potency [10] | outcome [11] | Potency [12] | Potency [1] | Potency [2] | Potency [3] | Potency [7] | Potency [6]
